Laboratory results published in PubChem BioAssay (NCATS).
Results filed as inconclusive are left out. The source made the active and inactive calls. Calls come from the whole dose curve; as a rule, active = well fitted curve in the direction sought with a large enough effect; inconclusive = small, poorly fitted or top-dose-only effect, or another doubt; inactive = no such curve, though single readings can be large; an effect the other way counts as inactive or inconclusive.

Experiment: qHTS to identify inhibitors of the type 1 interferon - major histocompatibility complex class I in skeletal muscle: primary screen against the NCATS Pharmaceutical Collection (AID 1347407);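 note: luminescence of HiBiT knocked into endogenous HLA-B as interferon-induced MHC class I level; % is set by controls: 0 for no effect and ±100 for the full control effect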
Conditions: human skeletal muscle cells, IFN-b-induced MHC-I HiBiT luminescence, 24 h; series mostly up to 45.9 µM; activity change, negative = inhibition: at the top concentration
Outline: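 Immortalized human myoblasts (C25cl48) with HiBiT knocked into endogenous HLA-B*08:01 were stimulated with 4.0 ng/ml IFN-beta and treated with compounds ([…] top 46 uM) for 24 hrs at 37 C. HiBiT lytic luminescence read.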

SMILES	activity change, negative = inhibition
O=S(=O)(O)c1cc(I)c(O)c2ncccc12	2.63% (inactive)
OCc1cc(C(O)CNCCCCCCOCCCCc2ccccc2)ccc1O (centres undefined)	-28.6% (inactive)
O=C1O[C@H]([C@@H](O)CO)C(O)=C1O	-1.45% (inactive)
CCCCCCCCCCCCOS(=O)(=O)O	-4.43% (inactive)
Cc1c(Cl)cccc1Nc1ccccc1C(=O)O	-26.1% (inactive)
[Cl][In]([Cl])[Cl]	-12.6% [at 92.2 µM] (inactive)
NS(=O)(=O)c1cc2c(cc1C(F)(F)F)NC(Cc1ccccc1)NS2(=O)=O (centres undefined)	-5.2% (inactive)
CC(C)(C)C(=O)NCCCC(=O)O	-1.85% (inactive)
NC(=O)c1ncn([C@@H]2O[C@H](CO)[C@@H](O)[C@H]2O)c1N	2.57% (inactive)
O=C1OC(OC(=O)c2cccnc2Nc2cccc(C(F)(F)F)c2)c2ccccc21 (centres undefined)	2.96% (inactive)
COc1ccc2cc1Oc1cc3c(cc1OC)CC[N+](C)(C)[C@H]3Cc1ccc(cc1)Oc1c(OC)c(OC)cc3c1[C@@H](C2)[N+](C)(C)CC3	4.91% (inactive)
O=S(=O)(O)NC1CCCCC1	-7.2% (inactive)
Nc1ccc(S(=O)(=O)NC(=O)c2ccccc2)cc1	-20.3% (inactive)
CCC(=O)c1ccc(O)cc1	0.873% (inactive)
C[C@@H]1CCN(C(=O)[C@H](CCCN=C(N)N)NS(=O)(=O)c2cccc3c2NC[C@H](C)C3)[C@@H](C(=O)O)C1	10.6% (inactive)

Experiment: qHTS for inhibitors of adenylyl cyclases using a fission yeast platform: a pilot screen against the NCATS LOPAC library (AID 1347410);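 note: plate controls were DMSO vehicle for no effect and DPI positive control for full effect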
Conditions: S. pombe CHP2027, fbp1-GFP fluorescence, 18 h, yeast expressing mammalian AC9 and human GNAS; series mostly up to 57.5 µM; activity, positive = inhibition (GFP gain): at the top concentration
Outline: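 S. pombe CHP2027 (AC9-GNAS-PDE4D2) carrying PKA-repressed fbp1-GFP, incubated 18 h at 30C in EMM with LOPAC compounds at up to 57 uM. GFP gain-of-signal read by laser scanning cytometry; DMSO negative control.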

SMILES	activity, positive = inhibition (GFP gain)
OCCN1CCN(CCCN2c3ccccc3Sc3ccc(Cl)cc32)CC1	-0.438% (inactive)
CN(C)CCCN1c2ccccc2Sc2ccc(Cl)cc21	-0.438% (inactive)
CN(C)CCCN1c2ccccc2CCc2ccccc21	-0.438% (inactive)
CN1CCN(C2Cc3ccccc3Sc3ccc(Cl)cc32)CC1 (centres undefined)	-0.438% (inactive)
CSc1ccc2c(c1)C(N1CCN(C)CC1)Cc1ccccc1S2 (centres undefined)	-0.0905% (inactive)
COC(=O)C1=C(C)NC(C)=C(C(=O)OC)C1c1ccccc1[N+](=O)[O-]	-0.438% (inactive)
CNCCC(Oc1ccc(C(F)(F)F)cc1)c1ccccc1 (centres undefined)	-0.438% (inactive)
Cc1c(O)cccc1C(=O)N[C@@H](CSc1ccccc1)[C@H](O)CN1C[C@H]2CCCC[C@H]2C[C@H]1C(=O)NC(C)(C)C	-0.438% (inactive)
CSc1ccc2c(c1)N(CCC1CCCCN1C)c1ccccc1S2 (centres undefined)	-0.438% (inactive)
